Assay results reported in ChEMBL document CHEMBL2218924, “A broad activity screen in support of a chemogenomic map for kinase signalling research and drug discovery” (Biochem J, 2013).

Key:
[1] = target: T1, Serine/threonine-protein kinase 17A (Homo sapiens) (UniProt Q9UEE5); details: at 10 µM
T1 sequence (whole entry): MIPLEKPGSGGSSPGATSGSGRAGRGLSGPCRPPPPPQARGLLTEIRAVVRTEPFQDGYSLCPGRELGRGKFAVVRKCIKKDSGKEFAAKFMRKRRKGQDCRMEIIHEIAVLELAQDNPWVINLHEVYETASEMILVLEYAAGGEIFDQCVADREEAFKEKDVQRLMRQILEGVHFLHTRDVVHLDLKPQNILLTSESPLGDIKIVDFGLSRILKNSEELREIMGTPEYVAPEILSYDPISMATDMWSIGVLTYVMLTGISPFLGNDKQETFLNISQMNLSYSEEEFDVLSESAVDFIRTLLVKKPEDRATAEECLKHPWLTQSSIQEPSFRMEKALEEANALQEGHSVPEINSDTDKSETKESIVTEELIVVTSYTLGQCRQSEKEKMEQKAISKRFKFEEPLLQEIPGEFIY

[2] = target: T2, Dual specificity tyrosine-phosphorylation-regulated kinase 2 (Homo sapiens) (UniProt Q92630); details: at 1 µM
T2 sequence (whole entry): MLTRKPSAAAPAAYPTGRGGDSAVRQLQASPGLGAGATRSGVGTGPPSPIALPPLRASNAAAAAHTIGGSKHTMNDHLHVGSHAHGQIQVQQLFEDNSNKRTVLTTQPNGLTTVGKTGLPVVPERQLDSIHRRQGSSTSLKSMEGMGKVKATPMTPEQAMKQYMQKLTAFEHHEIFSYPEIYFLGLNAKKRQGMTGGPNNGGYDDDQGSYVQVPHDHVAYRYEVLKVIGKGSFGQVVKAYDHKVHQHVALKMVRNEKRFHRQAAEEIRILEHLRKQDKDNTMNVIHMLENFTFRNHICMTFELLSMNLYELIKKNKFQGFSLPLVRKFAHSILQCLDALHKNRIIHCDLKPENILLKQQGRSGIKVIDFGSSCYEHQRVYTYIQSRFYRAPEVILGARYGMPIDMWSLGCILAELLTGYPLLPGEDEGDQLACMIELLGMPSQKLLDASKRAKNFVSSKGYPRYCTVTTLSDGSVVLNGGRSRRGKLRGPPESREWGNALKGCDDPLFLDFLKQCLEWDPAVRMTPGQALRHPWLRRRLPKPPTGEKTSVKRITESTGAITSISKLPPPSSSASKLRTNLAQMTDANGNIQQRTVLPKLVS

[3] = target: T2, Dual specificity tyrosine-phosphorylation-regulated kinase 2 (Homo sapiens); details: at 10 µM
[4] = target: Epidermal growth factor receptor (Homo sapiens) (UniProt P00533); details: at 1 µM
[5] = target: Epidermal growth factor receptor (Homo sapiens) (UniProt P00533); details: at 10 µM
[6] = target: T3, Ephrin type-A receptor 1 (Homo sapiens) (UniProt P21709); details: at 1 µM
T3 sequence (whole entry): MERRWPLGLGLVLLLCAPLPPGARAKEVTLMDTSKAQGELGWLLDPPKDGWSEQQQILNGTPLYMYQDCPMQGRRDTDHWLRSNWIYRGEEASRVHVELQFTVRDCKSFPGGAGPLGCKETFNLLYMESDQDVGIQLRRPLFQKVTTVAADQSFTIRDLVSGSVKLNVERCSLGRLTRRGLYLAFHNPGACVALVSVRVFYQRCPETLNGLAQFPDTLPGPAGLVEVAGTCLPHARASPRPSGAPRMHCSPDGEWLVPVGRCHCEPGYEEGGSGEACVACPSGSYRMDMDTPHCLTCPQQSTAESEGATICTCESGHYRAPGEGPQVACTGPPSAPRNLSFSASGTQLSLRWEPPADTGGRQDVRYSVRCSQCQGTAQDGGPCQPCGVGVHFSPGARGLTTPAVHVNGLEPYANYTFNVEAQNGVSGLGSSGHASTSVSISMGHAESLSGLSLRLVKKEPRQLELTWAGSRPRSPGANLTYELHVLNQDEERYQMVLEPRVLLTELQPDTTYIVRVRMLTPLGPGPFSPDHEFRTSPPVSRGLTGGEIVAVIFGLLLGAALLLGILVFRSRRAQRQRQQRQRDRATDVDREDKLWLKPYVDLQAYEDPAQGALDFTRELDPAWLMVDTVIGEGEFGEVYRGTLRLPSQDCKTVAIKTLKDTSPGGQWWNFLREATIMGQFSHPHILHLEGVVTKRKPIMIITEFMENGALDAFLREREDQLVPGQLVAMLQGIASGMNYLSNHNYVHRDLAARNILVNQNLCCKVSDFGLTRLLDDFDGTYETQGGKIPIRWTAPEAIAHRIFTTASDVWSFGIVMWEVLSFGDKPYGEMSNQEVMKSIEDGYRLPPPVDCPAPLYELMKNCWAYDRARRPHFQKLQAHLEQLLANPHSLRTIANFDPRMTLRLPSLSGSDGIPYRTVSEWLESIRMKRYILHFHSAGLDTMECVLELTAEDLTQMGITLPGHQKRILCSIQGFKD

[7] = target: T3, Ephrin type-A receptor 1 (Homo sapiens); details: at 10 µM
[8] = target: Ephrin type-A receptor 2 (Homo sapiens) (UniProt P29317); details: at 1 µM
[9] = target: Ephrin type-A receptor 2 (Homo sapiens) (UniProt P29317); details: at 10 µM
[10] = target: T4, Ephrin type-A receptor 3 (Homo sapiens) (UniProt P29320); details: at 1 µM
T4 sequence (whole entry): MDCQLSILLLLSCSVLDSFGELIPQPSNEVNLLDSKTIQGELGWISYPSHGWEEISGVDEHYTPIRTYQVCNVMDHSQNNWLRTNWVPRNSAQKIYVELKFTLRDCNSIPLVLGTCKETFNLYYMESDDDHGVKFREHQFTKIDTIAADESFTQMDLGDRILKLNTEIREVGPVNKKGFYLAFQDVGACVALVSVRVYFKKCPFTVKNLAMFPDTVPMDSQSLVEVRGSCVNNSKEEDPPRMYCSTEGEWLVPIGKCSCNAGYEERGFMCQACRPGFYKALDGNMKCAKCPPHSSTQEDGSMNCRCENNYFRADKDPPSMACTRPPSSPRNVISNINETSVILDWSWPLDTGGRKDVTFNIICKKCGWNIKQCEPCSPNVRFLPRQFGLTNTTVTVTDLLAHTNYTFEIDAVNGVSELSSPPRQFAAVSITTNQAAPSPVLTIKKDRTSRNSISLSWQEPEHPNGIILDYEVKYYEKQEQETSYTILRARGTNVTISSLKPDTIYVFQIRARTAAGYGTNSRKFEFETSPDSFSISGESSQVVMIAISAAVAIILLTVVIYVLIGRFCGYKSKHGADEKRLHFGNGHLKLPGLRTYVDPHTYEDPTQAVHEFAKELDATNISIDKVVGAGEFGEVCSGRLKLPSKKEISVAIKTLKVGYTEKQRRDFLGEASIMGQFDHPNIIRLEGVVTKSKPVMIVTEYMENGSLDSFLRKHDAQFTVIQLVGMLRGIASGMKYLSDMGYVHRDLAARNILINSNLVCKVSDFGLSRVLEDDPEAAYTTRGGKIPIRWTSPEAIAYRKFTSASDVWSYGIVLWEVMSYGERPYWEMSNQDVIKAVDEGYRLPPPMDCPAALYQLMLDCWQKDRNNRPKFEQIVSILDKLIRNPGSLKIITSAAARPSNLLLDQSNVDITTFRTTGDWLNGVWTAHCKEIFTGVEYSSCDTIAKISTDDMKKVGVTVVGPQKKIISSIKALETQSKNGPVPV

[11] = target: T4, Ephrin type-A receptor 3 (Homo sapiens); details: at 10 µM
[12] = target: Ephrin type-A receptor 4 (Homo sapiens) (UniProt P54764); details: at 1 µM
[13] = target: Ephrin type-A receptor 4 (Homo sapiens) (UniProt P54764); details: at 10 µM
[14] = target: Ephrin type-A receptor 5 (Homo sapiens) (UniProt P54756); details: at 1 µM
[15] = target: Ephrin type-A receptor 5 (Homo sapiens) (UniProt P54756); details: at 10 µM
[16] = target: Ephrin type-A receptor 7 (Homo sapiens) (UniProt Q15375); details: at 1 µM
[17] = target: Ephrin type-A receptor 7 (Homo sapiens) (UniProt Q15375); details: at 10 µM
[18] = target: T5, Ephrin type-A receptor 8 (Homo sapiens) (UniProt P29322); details: at 1 µM
T5 sequence (whole entry): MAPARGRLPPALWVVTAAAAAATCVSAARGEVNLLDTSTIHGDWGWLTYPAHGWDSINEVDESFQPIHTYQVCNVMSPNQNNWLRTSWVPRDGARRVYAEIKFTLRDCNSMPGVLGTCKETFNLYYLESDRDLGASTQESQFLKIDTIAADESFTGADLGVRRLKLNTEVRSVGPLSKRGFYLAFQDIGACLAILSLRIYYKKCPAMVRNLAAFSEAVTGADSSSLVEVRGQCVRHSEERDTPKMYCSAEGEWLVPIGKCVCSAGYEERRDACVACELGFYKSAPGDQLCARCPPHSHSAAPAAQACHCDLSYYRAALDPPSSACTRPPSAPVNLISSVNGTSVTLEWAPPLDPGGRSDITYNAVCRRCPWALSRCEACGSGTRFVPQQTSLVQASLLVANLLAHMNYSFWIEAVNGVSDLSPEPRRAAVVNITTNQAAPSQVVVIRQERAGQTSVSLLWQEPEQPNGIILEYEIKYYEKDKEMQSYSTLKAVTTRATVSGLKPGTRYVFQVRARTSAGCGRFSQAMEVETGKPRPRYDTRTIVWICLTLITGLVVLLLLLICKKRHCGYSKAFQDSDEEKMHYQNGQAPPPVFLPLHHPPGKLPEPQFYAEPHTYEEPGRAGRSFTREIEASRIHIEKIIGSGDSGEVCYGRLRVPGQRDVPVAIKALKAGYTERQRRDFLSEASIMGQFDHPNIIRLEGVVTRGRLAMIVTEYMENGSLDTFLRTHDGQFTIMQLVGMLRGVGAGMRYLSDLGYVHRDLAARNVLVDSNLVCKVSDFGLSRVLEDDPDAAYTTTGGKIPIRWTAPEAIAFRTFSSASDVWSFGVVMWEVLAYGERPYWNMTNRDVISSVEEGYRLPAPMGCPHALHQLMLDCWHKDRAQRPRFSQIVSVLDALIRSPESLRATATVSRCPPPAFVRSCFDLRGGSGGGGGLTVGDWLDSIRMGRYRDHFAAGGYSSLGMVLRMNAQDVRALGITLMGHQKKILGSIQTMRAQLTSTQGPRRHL

[19] = target: T5, Ephrin type-A receptor 8 (Homo sapiens); details: at 10 µM
[20] = target: T6, Ephrin type-B receptor 1 (Homo sapiens) (UniProt P54762); details: at 1 µM
T6 sequence (whole entry): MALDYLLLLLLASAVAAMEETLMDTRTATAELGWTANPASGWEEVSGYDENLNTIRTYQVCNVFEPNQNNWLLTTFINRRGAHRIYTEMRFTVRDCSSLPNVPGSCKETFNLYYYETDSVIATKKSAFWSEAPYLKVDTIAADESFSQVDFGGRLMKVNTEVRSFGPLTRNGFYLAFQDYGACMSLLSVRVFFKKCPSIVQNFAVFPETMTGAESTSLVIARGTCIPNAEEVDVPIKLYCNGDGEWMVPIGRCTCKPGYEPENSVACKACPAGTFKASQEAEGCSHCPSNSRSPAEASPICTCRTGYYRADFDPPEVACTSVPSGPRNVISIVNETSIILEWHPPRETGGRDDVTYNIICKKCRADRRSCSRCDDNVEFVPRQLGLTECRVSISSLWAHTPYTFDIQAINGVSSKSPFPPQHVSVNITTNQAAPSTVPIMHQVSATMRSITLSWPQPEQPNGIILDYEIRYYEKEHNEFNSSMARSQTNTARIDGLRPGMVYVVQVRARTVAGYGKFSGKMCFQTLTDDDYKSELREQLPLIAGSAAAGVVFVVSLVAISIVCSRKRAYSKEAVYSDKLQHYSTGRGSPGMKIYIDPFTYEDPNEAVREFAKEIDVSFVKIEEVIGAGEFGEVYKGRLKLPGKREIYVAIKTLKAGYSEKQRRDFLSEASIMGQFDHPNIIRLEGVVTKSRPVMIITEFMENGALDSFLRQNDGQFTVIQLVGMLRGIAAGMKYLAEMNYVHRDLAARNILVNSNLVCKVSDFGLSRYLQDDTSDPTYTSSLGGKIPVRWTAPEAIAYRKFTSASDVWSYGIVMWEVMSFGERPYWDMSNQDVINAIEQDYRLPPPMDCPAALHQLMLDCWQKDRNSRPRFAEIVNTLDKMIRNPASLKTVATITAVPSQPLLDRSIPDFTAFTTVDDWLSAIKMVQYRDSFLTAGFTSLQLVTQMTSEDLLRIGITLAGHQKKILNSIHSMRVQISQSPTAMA

Chain of Ephrin type-A receptor 2 (Homo sapiens) (P29317 whole entry): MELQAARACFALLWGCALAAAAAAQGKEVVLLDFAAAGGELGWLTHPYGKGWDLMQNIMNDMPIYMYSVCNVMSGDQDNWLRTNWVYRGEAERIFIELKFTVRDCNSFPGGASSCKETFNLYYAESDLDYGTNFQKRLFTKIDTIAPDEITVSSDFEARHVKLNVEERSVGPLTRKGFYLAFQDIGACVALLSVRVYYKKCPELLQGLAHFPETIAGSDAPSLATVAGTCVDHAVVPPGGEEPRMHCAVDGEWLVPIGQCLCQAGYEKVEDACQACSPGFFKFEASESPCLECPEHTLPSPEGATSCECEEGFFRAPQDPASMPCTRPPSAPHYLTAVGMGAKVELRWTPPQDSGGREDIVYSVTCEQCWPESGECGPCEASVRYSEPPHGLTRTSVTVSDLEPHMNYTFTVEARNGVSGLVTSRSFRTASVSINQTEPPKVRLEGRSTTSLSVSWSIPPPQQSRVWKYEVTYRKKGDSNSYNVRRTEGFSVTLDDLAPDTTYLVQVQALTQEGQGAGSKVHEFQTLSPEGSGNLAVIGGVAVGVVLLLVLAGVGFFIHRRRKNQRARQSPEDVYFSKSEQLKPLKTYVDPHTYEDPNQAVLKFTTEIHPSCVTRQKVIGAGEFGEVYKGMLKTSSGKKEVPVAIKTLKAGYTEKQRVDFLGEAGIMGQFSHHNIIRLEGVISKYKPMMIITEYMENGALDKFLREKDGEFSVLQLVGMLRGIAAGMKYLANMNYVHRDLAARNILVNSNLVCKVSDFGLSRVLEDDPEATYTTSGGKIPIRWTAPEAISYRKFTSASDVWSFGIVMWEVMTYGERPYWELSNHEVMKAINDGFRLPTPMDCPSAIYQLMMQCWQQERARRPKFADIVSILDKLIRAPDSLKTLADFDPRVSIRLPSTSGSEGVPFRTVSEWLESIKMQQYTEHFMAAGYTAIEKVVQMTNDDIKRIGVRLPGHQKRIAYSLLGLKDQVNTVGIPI
Chain of Ephrin type-A receptor 4 (Homo sapiens) (P54764 whole entry): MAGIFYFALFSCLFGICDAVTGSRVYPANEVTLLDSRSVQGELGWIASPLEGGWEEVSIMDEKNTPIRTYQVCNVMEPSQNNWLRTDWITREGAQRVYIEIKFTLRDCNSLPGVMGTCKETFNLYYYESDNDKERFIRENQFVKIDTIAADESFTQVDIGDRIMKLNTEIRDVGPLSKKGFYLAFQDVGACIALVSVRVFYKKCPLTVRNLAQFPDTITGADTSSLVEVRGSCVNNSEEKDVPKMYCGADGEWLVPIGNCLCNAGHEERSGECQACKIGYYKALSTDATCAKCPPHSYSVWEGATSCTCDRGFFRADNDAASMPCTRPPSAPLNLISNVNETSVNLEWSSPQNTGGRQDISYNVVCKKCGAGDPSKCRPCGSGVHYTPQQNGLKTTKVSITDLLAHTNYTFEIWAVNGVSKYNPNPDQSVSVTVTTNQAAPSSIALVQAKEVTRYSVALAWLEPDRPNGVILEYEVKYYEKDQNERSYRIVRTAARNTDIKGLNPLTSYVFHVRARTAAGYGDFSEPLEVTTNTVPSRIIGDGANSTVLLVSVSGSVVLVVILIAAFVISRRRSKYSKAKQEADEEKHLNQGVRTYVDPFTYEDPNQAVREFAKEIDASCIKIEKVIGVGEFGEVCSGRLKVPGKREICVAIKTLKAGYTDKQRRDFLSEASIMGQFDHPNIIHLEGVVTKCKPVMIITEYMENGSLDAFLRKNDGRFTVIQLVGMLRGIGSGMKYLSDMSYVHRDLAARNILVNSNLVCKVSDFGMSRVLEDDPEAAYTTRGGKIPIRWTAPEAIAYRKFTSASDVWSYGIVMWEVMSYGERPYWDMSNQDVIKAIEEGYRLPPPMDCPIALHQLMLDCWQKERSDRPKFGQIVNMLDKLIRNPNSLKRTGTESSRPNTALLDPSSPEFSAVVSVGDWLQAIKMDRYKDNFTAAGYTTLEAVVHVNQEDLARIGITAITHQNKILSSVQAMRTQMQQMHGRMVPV
Chain of Ephrin type-A receptor 7 (Homo sapiens) (Q15375 28-998 limits assumed): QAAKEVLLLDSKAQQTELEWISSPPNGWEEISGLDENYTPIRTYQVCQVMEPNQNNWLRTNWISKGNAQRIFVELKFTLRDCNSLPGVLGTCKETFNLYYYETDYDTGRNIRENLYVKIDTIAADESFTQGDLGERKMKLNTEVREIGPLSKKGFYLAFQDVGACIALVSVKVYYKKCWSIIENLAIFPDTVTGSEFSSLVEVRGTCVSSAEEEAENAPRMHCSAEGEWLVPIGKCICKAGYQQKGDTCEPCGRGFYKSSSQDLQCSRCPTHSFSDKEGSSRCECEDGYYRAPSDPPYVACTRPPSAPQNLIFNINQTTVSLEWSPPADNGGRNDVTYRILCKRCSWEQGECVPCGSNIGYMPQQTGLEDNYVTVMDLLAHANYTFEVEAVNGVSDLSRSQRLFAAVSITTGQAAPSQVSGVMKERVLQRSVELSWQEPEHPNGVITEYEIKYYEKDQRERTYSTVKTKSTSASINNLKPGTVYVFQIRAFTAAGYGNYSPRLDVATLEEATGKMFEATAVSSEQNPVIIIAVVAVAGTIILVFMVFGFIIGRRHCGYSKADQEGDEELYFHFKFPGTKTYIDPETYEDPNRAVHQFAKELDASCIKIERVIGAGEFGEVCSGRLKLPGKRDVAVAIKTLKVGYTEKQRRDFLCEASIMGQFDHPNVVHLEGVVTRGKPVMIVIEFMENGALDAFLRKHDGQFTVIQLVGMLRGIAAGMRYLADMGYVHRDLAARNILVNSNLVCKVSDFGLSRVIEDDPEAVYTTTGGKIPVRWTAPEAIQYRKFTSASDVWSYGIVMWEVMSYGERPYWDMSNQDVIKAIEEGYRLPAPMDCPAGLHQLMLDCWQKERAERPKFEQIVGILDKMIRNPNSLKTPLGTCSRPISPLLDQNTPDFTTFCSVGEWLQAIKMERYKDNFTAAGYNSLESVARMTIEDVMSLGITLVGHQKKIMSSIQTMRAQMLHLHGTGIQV
Chain of Ephrin type-A receptor 5 (Homo sapiens) (P54756 whole entry): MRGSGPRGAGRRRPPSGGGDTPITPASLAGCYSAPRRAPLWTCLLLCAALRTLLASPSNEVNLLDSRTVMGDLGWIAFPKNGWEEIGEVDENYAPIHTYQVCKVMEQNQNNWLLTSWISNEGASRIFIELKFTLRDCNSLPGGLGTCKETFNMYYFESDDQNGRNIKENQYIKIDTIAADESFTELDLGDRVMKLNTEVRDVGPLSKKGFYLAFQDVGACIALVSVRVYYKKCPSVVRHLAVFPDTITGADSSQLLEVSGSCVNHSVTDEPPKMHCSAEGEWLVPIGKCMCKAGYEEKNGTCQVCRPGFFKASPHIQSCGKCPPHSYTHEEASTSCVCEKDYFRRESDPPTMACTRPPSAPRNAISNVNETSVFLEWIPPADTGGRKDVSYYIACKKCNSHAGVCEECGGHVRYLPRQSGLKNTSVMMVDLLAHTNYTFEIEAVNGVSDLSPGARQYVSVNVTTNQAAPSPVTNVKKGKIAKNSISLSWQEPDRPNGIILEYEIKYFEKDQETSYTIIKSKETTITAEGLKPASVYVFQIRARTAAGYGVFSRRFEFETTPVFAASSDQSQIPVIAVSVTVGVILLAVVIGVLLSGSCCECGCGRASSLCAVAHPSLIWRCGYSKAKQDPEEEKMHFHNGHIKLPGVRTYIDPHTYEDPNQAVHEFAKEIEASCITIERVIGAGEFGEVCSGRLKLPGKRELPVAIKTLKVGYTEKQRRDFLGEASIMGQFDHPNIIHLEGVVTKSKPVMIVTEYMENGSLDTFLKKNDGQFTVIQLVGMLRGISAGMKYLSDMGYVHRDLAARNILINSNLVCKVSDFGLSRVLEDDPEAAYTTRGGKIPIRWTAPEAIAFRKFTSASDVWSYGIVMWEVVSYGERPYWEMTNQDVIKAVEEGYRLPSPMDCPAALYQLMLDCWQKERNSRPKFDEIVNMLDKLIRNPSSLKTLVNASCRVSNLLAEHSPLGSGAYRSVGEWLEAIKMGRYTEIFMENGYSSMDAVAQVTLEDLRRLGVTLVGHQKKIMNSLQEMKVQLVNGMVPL

| Structure (SMILES) | residual activity [1] [%] | residual activity [2] [%] | residual activity [3] [%] | residual activity [4] [%] | residual activity [5] [%] | residual activity [6] [%] | residual activity [7] [%] | residual activity [8] [%] | residual activity [9] [%] | residual activity [10] [%] | residual activity [11] [%] | residual activity [12] [%] | residual activity [13] [%] | residual activity [14] [%] | residual activity [15] [%] | residual activity [16] [%] | residual activity [17] [%] | residual activity [18] [%] | residual activity [19] [%] | residual activity [20] [%] |
| --- | --- | --- | --- | --- | --- | --- | --- | --- | --- | --- | --- | --- | --- | --- | --- | --- | --- | --- | --- | --- |
| O=C1NC(=O)/C(=C\c2ccc3nccnc3c2)S1 | 19 | 7 | -4 | 100 | 113 | 95 | 90 | 100 | 111 | 91 | 87 | 108 | 106 | 132 | 101 | 97 | 94 | 88 | 94 | 115 |
| COc1cc2ncnc(N3CCN(C(=O)Nc4ccc(Oc5ccccc5)cc4)CC3)c2cc1OC | 101 | 92 | 98 | – | – | 85 | 76 | 101 | 109 | 98 | 112 | 99 | 101 | 117 | 124 | 95 | 93 | 87 | 99 | 96 |
| Cc1ccc(NC2=CC(=O)c3sc(C)nc3C2=O)cc1 | 81 | 85 | 100 | – | – | 95 | 91 | 95 | 102 | 92 | 97 | 101 | 112 | 110 | 100 | 90 | 83 | 89 | 96 | 81 |
